Test results taken from PubChem BioAssay (Tox21).
Inconclusive results are not listed. A number with no mark means an inactive call. Calls of active or inactive are those of the source. The call rests on the fitted dose curve; in most records, active means well fitted cell-killing curve with a large enough effect in the repeat runs; inconclusive means weak or mixed curves, or effect the other way; inactive means flat fitted curve, though single readings scatter.

Test: cAMP Responsive Elements (CRE) small molecule agonists, cell-based qHTS assay: qHTS cell viability counter screen (AID 2060914);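 further: viability read after 3 h of compound exposure; nearly all actives have a fitted effect of over 50% in size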
Conditions: CRE-bla HEK293T viability, CellTiter-Glo luminescence, 5 h; series mostly up to 92.4 µM; activity change, negative = cytotoxicity: at the top concentration
Text: National Center for Advancing Translational Sciences [NCATS]
Division of Preclinical Innovation [DPI]
U.S. Environmental Protection Agency [EPA]
National Institutes of Environmental Health Sciences [NIEHS]
National Toxicology Program [NTP]
U.S. Food and Drug Administration [FDA]
CREB (cyclic-AMP Responsive Element Binding Protein) is a cellular transcription factor. It binds to certain DNA sequences called cAMP Responsive Elements (CRE) and regulates the transcription of the genes. […] This cell line can be used to find agonists/antagonists of the cyclic AMP signaling pathway. The activation of the report gene under culture conditions can be detected by fluorescence intensity. This cell line has been used to screen the Tox21 10K compound library to identify agonists that induce oxidative stress. The cytotoxicity of the Tox21 compound library against the CRE-bla cell line was tested in parallel by measuring the cell viability using CellTiter-Glo assay (Promega, Madison, WI) in the same wells.
Tox21 Assay Protocol Summary:
CRE-bla Hek 293T cells were suspended in assay medium (DMEM containing 10% dialyzed FBS, 0.1 mM NEAA, 1 mM sodium pyruvate and 25 mM HEPES) and dispensed at 2,000 cells/5 uL /well into 1536-well black wall/clear bottom plates using a Multidrop Combi (ThermoFisher Scientific, Waltham, MA) dispenser. After the assay plates were incubated at 37 C/5% CO2 for 18 hrs, 23 nL of compounds dissolved in DMSO, positive controls or DMSO only was transferred to the assay plate by a pintool workstation (Kalypsys, San Diego, CA). After the plates were incubated at 37 C/5% CO2 for 3 hrs, 1 uL of LiveBLAzer B/G FRET substrate (Invitrogen, Carlsbad, CA) was added to each well using Bioraptr Flying Reagent Dispenser (FRD, Aurora Discovery, San Diego, CA). The plates were incubated at room temperature for 2 h, then fluorescence intensities were measured using an Envision plate reader (PerkinElmer, Shelton, CT) at Excitation 405nm, Emission 460nm and 530nm. The % activity was determined from the ratio of 460nm/530nm. For cell viability readout that measures cytotoxicity, 4 uL /well of CellTiter-Glo reagent was added into the assay plates using Bioraptr FRD. After 30 min incubation at room temperature, the luminescence intensity in the assay plates was measured using a ViewLux (PerkinElmer, Shelton, CT) plate reader.
On the % scale 0 is the no-effect control and ±100 the full control effect; potency means the concentration at half of the fitted maximal effect.

Compound	activity change, negative = cytotoxicity	Potency
CCC(C)(C)O	-9.76%	
CC(Cl)CCl (stereo not given)	-5.73%	
CCOc1cc(Oc2ccc(C(F)(F)F)cc2Cl)ccc1[N+](=O)[O-]	-15.3%	
COc1ccc2c(c1OC)C(=O)O[C@H]2[C@@H]1c2cc3c(cc2CCN1C)OCO3	3.27% [at 42.5 µM]	
CC(C)Nc1ccc(Nc2ccccc2)cc1	-13.9%	
CCOC(=O)COc1ccc(Cl)cc1Cl	-1.71%	
N#CCCl	-15.4%	
CCOP(=S)(OCC)SCSP(=S)(OCC)OCC	1.86%	
CCNC(=O)NC(=O)/C(C#N)=N/OC	-0.684%	
ClC(Cl)c1ccccc1		inactive
C=CC(=O)OC	0.16%	
N#CCCO	-1.55%	
CC[n+]1c(-c2ccccc2)c2cc(N)ccc2c2ccc(N)cc21		inactive
c1ccc(Nc2ccc(Nc3ccccc3)cc2)cc1	-7.89%	
CCCCC(CC)COC(=O)Cl (stereo not given)		inactive
CCC(C)(C)C(=O)OC1=C(c2ccc(Cl)cc2Cl)C(=O)OC12CCCCC2	15.8%	
c1ccc(N2CCNCC2)cc1	0.652% [at 42.5 µM]	
O=[N+]([O-])c1ccc(F)c([N+](=O)[O-])c1	-11.5%	
CN1[C@@H]2CC[C@H]1CC(O)C2 (stereo not given in full)	0.984%	
N#CS		inactive

Compound	activity change, negative = cytotoxicity	Potency
CCOP(=S)(OCC)O/N=C(\C#N)c1ccccc1		inactive
Oc1c(I)cc(I)cc1I	7.61%	
N#C/C=C/C#N	0.748%	
Cl[C@H]1OCCO[C@@H]1Cl	-2.43%	
O=[N+]([O-])C(Br)(CO)CO	16.2%	
ClC(Cl)(Cl)Cl	-4.63%	
CCc1ccccc1C	6.07%	
C[C@H]1CCC[C@H](O)CCCCCc2cc(O)cc(O)c2C(=O)O1	-0.423%	
[Cl][Sn]([Cl])([Cl])[Cl]	0.617%	
C1CCC2CCCCC2C1 (stereo not given)	10.6%	
O=[N+]([O-])O		inactive
CC(Cc1ccccc1)NCCn1cnc2c1c(=O)n(C)c(=O)n2C (stereo not given)	-0.787%	
CC(=O)[O][Pb]([c]1ccccc1)([c]1ccccc1)[c]1ccccc1		24.3 µM (active)
CCOC(=O)c1cncn1C(C)c1ccccc1 (stereo not given)	2.54% [at 42.5 µM]	
N#CNC#N	2.5%	
c1ccc2c(c1)Nc1ccccc1S2	-5.55% [at 42.5 µM]	
c1ccc(-c2cccc(-c3ccccc3)c2)cc1	-23.9%	
[N-]=[N+]=CC(=O)OC[C@H](N)C(=O)O		inactive
O=C(O)C(F)(F)C(F)(F)C(F)(F)C(F)(F)C(F)(F)C(F)(F)C(F)(F)C(F)(F)F	-0.146%	
COP(=O)(OC)Oc1ccc([N+](=O)[O-])cc1	1.45%	
